# Compound activity deposited in PubChem by National Center for Advancing Translational Sciences (NCATS).
# TCR activator – activators of T cell receptors; primary human leukocytes, anti-CD3, IL-2 HTRF, 48 h; AID 504894; Potency, µM (titrated, usually from 9.22 µM), hits mostly activators; 330,000 tested, under 10 active
#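 Using a-CD3 beads without co-stimulation, primary human leukocytes were exposed to compounds for 48 hr. An HTRF IL-2 kit measured the cytokine, with europium-to-d2 energy transfer producing emission at 665nm upon 320nm excitation.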
# GLS inhibitor – blocks human kidney-isoform glutaminase activity; O94925; GLS enzymatic activity, qHTS titration; Potency, µM (titrated, usually from 45.5 µM), usual class: inhibitors; actives 0.21% (n = 410,000)
#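 Coupled fluorescence readout: glutamate oxidase/HRP/Amplex Red detect glutamate formed by hKGA from L-glutamine (1 mM solution added). Buffer 45 mM KH2PO4 pH 8.2, 0.02% Tween-20; reads at t0 and 30 min RT.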
# TSHR antag – blocks TSH signaling through the human TSH receptor. TSHR-expressing cells, TSH-stimulated cAMP HTRF, 2 h; hits give low values. actives 0.2% (n = 330,000). activity change, negative = inhibition, % at 11.5 µM. P16473. AID 504810;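 active means activity change below a set negative limit, meaning inhibition stronger than a set level, cut at about -70% in these data; inconclusive means activity change between two set negative limits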
# Target sequence (P16473 whole entry, looked up): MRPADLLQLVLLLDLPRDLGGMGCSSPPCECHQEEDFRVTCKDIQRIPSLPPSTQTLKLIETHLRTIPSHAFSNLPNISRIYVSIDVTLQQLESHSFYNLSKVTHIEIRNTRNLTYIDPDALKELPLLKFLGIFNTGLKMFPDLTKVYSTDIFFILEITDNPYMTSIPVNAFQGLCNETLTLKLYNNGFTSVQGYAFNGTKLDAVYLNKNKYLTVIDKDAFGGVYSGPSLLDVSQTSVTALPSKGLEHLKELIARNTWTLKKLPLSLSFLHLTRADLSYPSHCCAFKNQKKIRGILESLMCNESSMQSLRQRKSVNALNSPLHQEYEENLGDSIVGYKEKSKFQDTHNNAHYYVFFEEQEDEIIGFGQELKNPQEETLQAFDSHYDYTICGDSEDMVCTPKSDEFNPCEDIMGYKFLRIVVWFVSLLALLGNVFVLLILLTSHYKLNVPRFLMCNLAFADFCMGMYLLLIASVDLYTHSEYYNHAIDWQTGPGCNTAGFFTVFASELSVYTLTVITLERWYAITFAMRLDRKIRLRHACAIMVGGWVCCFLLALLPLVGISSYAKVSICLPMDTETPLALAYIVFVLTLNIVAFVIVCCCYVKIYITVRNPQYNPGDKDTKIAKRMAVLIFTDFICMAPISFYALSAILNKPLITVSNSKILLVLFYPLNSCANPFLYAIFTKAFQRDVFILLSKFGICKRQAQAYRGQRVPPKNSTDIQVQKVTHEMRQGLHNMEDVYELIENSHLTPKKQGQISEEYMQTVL
#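 Competitive HTRF cAMP read-out (cryptate anti-cAMP antibody, cAMP-d2; 30 min, room temperature) in freshly harvested TSHR cells. Compounds added before TSH at EC80 (4nM final), followed by 2 hours' incubation at 37 deg C.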
# p53 reactivator – re-activators of mutant p53; actives 0.063% (n = 320,000); H1299 p53-A138V BP100-luciferase reporter, luminescence, 24 h; AID 504706; Potency, µM (titrated, usually from 92.2 µM), usual class: activators; further: nearly all actives have a fitted effect of over 45% in size
#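 p53-null H1299 cells stably carrying temperature-sensitive p53-A138V and a BP100-luciferase reporter were pinned with compounds (4-point, 1:5 series) and held 24 hrs at 37 deg C. Luminescence was read 10 min after detection reagent.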
# BRCA1 expr act – BRCA1 expression activation | MCF7-BRCA1-FFLuc reporter, luminescence, 48 h; response scale: scaled: vehicle 0%, 10 µM genistein 100% | Potency, µM (titrated, usually from 46.1 µM), most hits filed as activators | actives 1.1% (n = 380,000) | AID 624202; further: nearly all actives have a fitted effect of over 80% in size
#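 Compounds are tested at multiple concentrations on MCF7 BRCA1-luciferase reporter cells seeded at 2000 per well; after 48 h, a single luminescence end-point is taken and curves fitted to the normalized data.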
# N370S GC – inhibits or activates N370S mutant glucocerebrosidase; P04062; N370S GC spleen homogenate, 4MU-glucoside fluorescence; Potency, µM (series often up to 59.4 µM), actives largely listed as inhibitors; actives 0.092% (n = 330,000); AID 2101
# A number is an active result; i = inactive; ? = inconclusive; nt = not tested or not shown; [ ] = another dose, or the depositor's remark. Only some compounds are listed: those with a hit (about 1.4% of all), similar ones and a draw of the others. Unless noted, the call rests on the fitted dose curve; in most records, active means well fitted curve in the direction sought with a large enough effect; inconclusive means small, poorly fitted or top-dose-only effect, or another doubt; inactive means no such curve, though single readings can be large; an effect the other way counts as inactive or inconclusive.
SMILES,TCR activator,GLS inhibitor,TSHR antag,p53 reactivator,BRCA1 expr act,N370S GC
N#C/C(=C\c1ccc(N2CCCCC2)o1)C(=O)Nc1cccc(Br)c1,i,?,i,?,1µM,i
CCCCn1c(O)c(N=Nc2ccccn2)c2ccccc21,i,i,i,i,i,i
Cc1ccc2c(n1)Oc1ccc(C(C)C(=O)OCC(=O)N(C)C)cc1C2 (stereo not drawn),nt,i,nt,nt,nt,nt
Cc1noc(C)c1-c1ccc2ncnc(N(C)Cc3ccco3)c2c1,nt,nt,nt,nt,nt,i
Cc1ccc(C(=O)N/N=C\c2ccccc2[N+](=O)[O-])cn1,i,i,i,i,4.47µM,i
Cc1cnc2c3c(cc(Cl)c2c1)-c1ccccc1S(=O)(=O)N3,nt,nt,nt,nt,i,nt
COc1ccc(C)c2sc(N(Cc3cccnc3)C(=O)CCc3ccccc3)nc12,nt,i,nt,nt,nt,nt
CN(Cc1ccccc1)c1ccc(/C=C/c2sc3ccccc3[n+]2C)cc1,nt,nt,nt,nt,i,nt
COc1ccc(C2N=C(c3ccccc3)NO2)cc1OC (stereo not drawn),i,i,i,?,i,i
N#Cc1ccc(/C=C2\C=Cc3ccccc32)cc1,nt,nt,nt,nt,i,nt
Cc1cc(C)nc(CCNC(=O)c2cc(COc3ccccc3)on2)n1,i,i,i,i,7.94µM,i
Cc1ccc(C(=O)CSc2nnc(N)s2)c(C)c1,i,i,i,i,4.47µM,i
CCOc1ccc(N(CC(=O)NCc2ccc(F)cc2)C(=O)CCC(=O)Nc2nccs2)cc1,i,i,-95,i,i,i
CNc1c(NC(=O)c2ccc(OC)c(OC)c2)c(=O)oc2ccccc12,nt,i,nt,nt,nt,nt
COc1ccc2c(c1)c(C(=O)N/N=C/c1ccc(O)c(O)c1)c(C)n2C,i,7.1µM,i,i,i,i
Cc1ccc2oc(Nc3nc(-c4ccccc4)cc(=O)[nH]3)nc2c1,i,i,i,i,3.55µM,i
O=C(NCc1ccco1)c1ccc2ccccc2c1,i,i,i,?,11.2µM,i
Nc1nnc(SCCOc2ccc(Br)cc2)s1,i,i,i,i,11.2µM,i
COc1cccc(-c2nc(CS(=O)(=O)CC(=O)N3CCCCC3)c(C)o2)c1,i,i,-96.9,?,i,i
CC(=O)c1c(C)oc2c1cc(NS(=O)(=O)c1ccc(Br)cc1)c1ccccc12,nt,i,nt,nt,nt,nt
CCOC(=O)c1oc2nc3c(cc2c1N)COC(C)(C)C3,nt,i,i,i,7.94µM,i
CCOC(=O)c1cc(-c2ccc(OC)cc2)nn1-c1ccccc1C(=O)O,i,11.2µM,i,i,i,i
Oc1ccc(/C=N/NC(=S)Nc2cccnc2)cc1O,i,5.01µM,i,i,i,i
COc1ccc(/C=C/c2ccncc2)cc1,i,i,i,i,10µM,i
CC(C)(C)S(=O)(=O)c1cnc(-c2ccccn2)nc1N,i,i,i,i,i,i
SMILES,TCR activator,GLS inhibitor,TSHR antag,p53 reactivator,BRCA1 expr act,N370S GC
O=C(O)Cc1ccc2sc(-c3ccccc3)nc2c1,i,i,i,?,i,i
Cc1nc2ccc(NC(=O)c3cc([N+](=O)[O-])cc([N+](=O)[O-])c3Cl)cc2s1,i,i,-76.2,?,i,i
Nc1ccc(C#Cc2ccc3oc4ccccc4c(=O)c3c2)cc1,i,i,nt,nt,?,nt
O=S(=O)(Nc1ccc(O)c(Sc2nc3ccccc3s2)c1)c1cccc2ccccc12,i,i,-88.0,i,i,i
COc1cc(O)c2c(c1)oc(=O)c1c3cc(O)c(O)cc3oc21,nt,nt,nt,nt,nt,i
CC1=Nc2ccccc2/C1=C/c1ccc(N(C)C)cc1,nt,nt,nt,nt,i,nt
C[C@H]1/C=C\CC(=O)OC[C@H](C)C(=O)N2CCC[C@@H]2C(=O)OC1,nt,nt,nt,nt,nt,i[12.8 µM]
CC(C(=O)N1CCN(C(=O)c2ccco2)CC1)n1sc2ccccc2c1=O (stereo not drawn),i,i,i,i,i,i
CC1CCc2c(nc3sc4c(c3c2N)CCCC4)C1 (stereo not drawn),i,i,i,?,2.82µM,i
Cc1ccc2nc(-c3ccc(N4C(=NC(=O)CCC(=O)O)SC5CS(=O)(=O)CC54)cc3)sc2c1 (stereo not drawn),i,?,i,?,5.62µM,i
O=C(c1ccc2nc(N3CCOCC3)sc2c1)N1CCCC1,i,i,i,i,i,i
Clc1ccc(-c2nnc(-c3ccco3)o2)cc1,i,i,i,?,5.6µM,i
COc1ccc2cc3cc(C(=O)NCCCN4CCC(C)CC4)oc3nc2c1,i,i,i,i,11.2µM,?
Cc1[nH]c2ccccc2c1C(=O)C(=O)Nc1ccc2c(c1)OCCO2,i,i,i,i,10µM,i
CCOC(=O)/C(C#N)=C\c1cc(C)n(-c2ccccc2)c1C,nt,i,?,?,?,i
Cc1cccc(N=c2oc3cc(O)ccc3cc2C(N)=O)c1,i,i,i,?,11µM,?
Cc1csc(NC(=O)Cc2c(F)cccc2Cl)n1,i,i,i,nt,4.5µM,i
CCn1c(COc2ccccc2OC)nc2ccccc21,i,i,i,?,i,i
Cc1ccc(NCc2nc3ccccc3n2C)cc1C,nt,i,i,?,7.94µM,i
COc1ccc(CNc2nc(-c3cccnc3)nc3ccccc23)c(OC)c1,nt,nt,nt,nt,nt,11µM
CSc1ccccc1OCc1cc(C(=O)NC2CCOC(C)(C)C2)no1 (stereo not drawn),i,i,i,i,i,i
CSc1ccccc1-c1nc(-c2ccncc2)no1,i,i,i,nt,3.16µM,i
CSCC[C@H](NC(=O)[C@H](CC(C)C)NC(=O)[C@H](CO)NC(=O)[C@H](CCC(=O)O)NC(=O)[C@H](CC(C)C)NC(=O)[C@H](Cc1ccc(O)cc1)NC(=O)[C@H](CCCCN)NC(=O)[C@H](CCCCN)NC(=O)[C@H](C)NC(=O)[C@H](CO)NC(=O)[C@H](CC(C)C)NC(=O)[C@H](CCC(N)=O)NC(=O)CNC(=O)[C@H](CC(C)C)NC(=O)[C@H](CC(C)C)NC(=O)[C@H](CCCCN)NC(=O)[C@H](CO)NC(=O)[C@H](Cc1ccccc1)NC(=O)[C@H](CC(=O)O)NC(=O)[C@H](CO)NC(=O)[C@@H](NC(=O)[C@H](Cc1ccccc1)NC(=O)[C@@H](NC(=O)CNC(=O)[C@H](CC(=O)O)NC(=O)[C@H](C)NC(=O)[C@@H](N)Cc1cnc[nH]1)C(C)C)[C@@H](C)O)C(N)=O,nt,nt,nt,nt,nt,i
Cc1cccc2c1NC(=O)C2(c1ccc(O)cc1)c1ccc(O)cc1,i,i,-81.5,i,?,i
Cc1ccc2c(/C=C/c3ccc(N(C)C)cc3)ccnc2c1,nt,nt,nt,nt,i,nt
Cc1cccc(-c2nc(C#N)c(NC3CCCCC3)o2)c1,i,i,i,i,3.16µM,i
c1csc(-c2nc(N3CCCCC3)no2)c1,i,i,i,?,6.31µM,i
COc1ccc(C(C)C(=O)c2ccc(O)cc2O)cc1 (stereo not drawn),nt,nt,nt,nt,nt,i
